Screening results from PubChem BioAssay.
GPR151 activ: human GPR151 activation; PathHunter beta-arrestin GPR151 cells, luminescence; activation, % at 11.2 µM; 650,000 tested, 1% active; AID 1508602; in the data active means activation above about 4.9%;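 further: 0% = median of compound wells and 100% = cells with positive control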
Target sequence (Q8TDV0 whole entry, looked up): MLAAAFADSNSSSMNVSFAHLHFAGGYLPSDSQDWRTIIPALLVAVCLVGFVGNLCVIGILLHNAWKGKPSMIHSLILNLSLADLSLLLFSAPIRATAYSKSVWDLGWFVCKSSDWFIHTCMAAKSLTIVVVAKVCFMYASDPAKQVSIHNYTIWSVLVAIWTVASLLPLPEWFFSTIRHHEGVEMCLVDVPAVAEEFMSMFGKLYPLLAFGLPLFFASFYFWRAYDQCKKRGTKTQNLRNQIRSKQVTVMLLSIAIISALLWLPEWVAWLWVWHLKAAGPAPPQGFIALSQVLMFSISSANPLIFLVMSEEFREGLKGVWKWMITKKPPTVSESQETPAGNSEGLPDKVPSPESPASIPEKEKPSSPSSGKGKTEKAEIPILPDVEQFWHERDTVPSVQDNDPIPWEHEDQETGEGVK
MITF inh: blocks human microphthalmia-associated transcription factor; O75030; AlphaScreen MITF homodimerization, bead proximity signal; inhibition, % at 2.6 µM; 650,000 tested, 0.91% active; AID 1259374; in the data active means inhibition above about 50%;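 further: 0% = vehicle wells with protein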
FBW7 activator: activators of human E3 ligase FBW7. Q969H0. normalized activity (activation), % at 26.1 µM. 650,000 tested, 0.13% active. AlphaScreen FBW7–phospho-cyclin E peptide binding, activator screen; in the data active means normalized activity above about 1.9%;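 further: purified mutant Fbw7 with reduced substrate affinity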
TEAD-YAP inh: TEAD-YAP interaction inhibition | 640,000 tested, 1.4% active | HEK-TIYL cells, TEAD-Gal4/YAP UAS-luciferase luminescence | inhibition, % at 9.12 µM | AID 1259422; in the data active means inhibition above about 32%;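 further: 0% = median of test compound wells and 100% = reference inhibitor wells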
GPR151 conf act: human GPR151 activation, confirmation screen | shares compounds with GPR151 activ | GPR151 PathHunter beta-arrestin cells, luminescence, 90 min; % of EA-reagent control over plate median | activation, % at 11.2 µM | 6,700 tested, under 10 active | AID 1508609;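 active means mean percent activation across replicates above the confirmation screen cutoff of 4.91%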
GPR119 ag: activates human GPR119 in a GPR151 counter-screen; shares compounds with GPR151 activ; GPR119 PathHunter beta-arrestin cells, luminescence, 90 min; 0 = compound-well median, 100 = enzyme-acceptor control; activation, % at 11.2 µM; 6,700 tested, 0.3% active;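 active means mean percent activation in the counterscreen above 29.09%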;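 further: counterscreen on off-target GPR119 to flag nonselective hits from the GPR151 activator screen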
* hit, by the source's call; x = no result shown; ! = not confirmed by another sample. Shown are actives, neighbours in structure and some others; about 3.4% of the full set was active somewhere.

SMILES	GPR151 activ	MITF inh	FBW7 activator	TEAD-YAP inh	GPR151 conf act	GPR119 ag
CC(=O)CC(=O)Nc1cc([N+](=O)[O-])ccc1C	0	6	0	-6	x	x
O=C(NN=C1CCCCC1)C(O)(c1ccccc1)c1ccccc1	9.9*	-1	0	6	3	14
COc1ccc(NS(=O)(=O)c2ccc(OC)c(Cl)c2Cl)cc1OC	11*	-7	0	24	2	8
Cn1ccnc1SCCNC(=O)CC1C(=O)NCCN1CC(C)(C)C (stereo unspecified)	-1	24	0	3	x	x
CC1CCCCN1c1ncccc1C(=O)N1CCCC1 (stereo unspecified)	-1	10	0	3	x	x
CCCNC(=O)c1sccc1S(=O)(=O)N1CCN(c2cc(C)ccc2C)CC1	-1	-10	0	-9	x	x
CCN(CC)C(=O)C1CCCN(c2nc(Nc3ccc(NC(C)=O)cc3)nc(N(CC)CC)n2)C1 (stereo unspecified)	-2	2	0	5	x	x
COc1cccc(/C=C2\C(=O)NN(c3ccccc3)C2=O)c1O	0	-13	0	1	x	x
COc1cccc(NS(=O)(=O)c2ccc(OC)c(Cl)c2Cl)c1	0	4	0	12	x	x
COc1ccc(S(=O)(=O)NNC(=S)NCC2CCCO2)c(OC)c1 (stereo unspecified)	5.0*	1	0	-1	-1	-10
COc1ccc(OC)c(/C=N/NC(=O)CCCC(=O)NC2CCCCC2)c1	2	-2	0	8	x	x
COc1cccc(CNCc2cccc(OC)c2OC)c1	0	19	0	4	x	x
CCOc1ccc2cc(C3CC(c4ccc(OC)cc4)=NN3S(=O)(=O)c3ccc(C)cc3)c(Cl)nc2c1 (stereo unspecified)	1	10	1	-4	x	x
CCC(CC)NCc1cc(Br)c(OC)cc1OC	0	40	0	5	x	x
COc1ccccc1/C=C1\N=C(c2ccc(OC)c(OC)c2)N(c2cccc(F)c2)C1=O	0	-10	0	5	x	x
CSc1ccc(/C=c2/sc3nc4c(C)c(C)ccc4n3c2=O)cc1	-1	19	0	4	x	x
CCOc1ccc2c(-c3cc4cc(Br)ccc4oc3=O)cc(=O)oc2c1	7.9*	-3	0	-3	0	-12
O=c1c2c(nc3nc(-c4ccccc4)[nH]n13)CCCC2	5.7*	4	0	9	-1	-8
O=C(NCc1ccccc1)c1c[nH]c2ccc(S(=O)(=O)N3CCOCC3)cc2c1=O	-1	-8	0	-9	x	x
CCOc1ccccc1-n1c(=S)sc2c(=O)n(-c3ccc(F)cc3)c(SCC(=O)NCc3ccco3)nc21	5.4*	-1	0	-2	1	12
CC(=O)NC1=NC(=O)/C(=C/c2ccc(OCc3ccc([N+](=O)[O-])cc3)cc2)S1	5.0*	17	0	1	0	-4
Cc1csc(NC(=O)CC23CC4CC(CC(Br)(C4)C2)C3)n1	0	19	0	-23	x	x
c1ccc(COC2CCCN(Cc3nc(-c4cccs4)no3)C2)nc1 (stereo unspecified)	0	-9	0	5	x	x
CC(=O)OCC1=C(C(=O)O)N2C(=O)[C@@H](NC(=O)Cc3cccs3)[C@H]2SC1	19*!	-9	0	-3	1	4
Cc1cc(C)c2c(-n3cccc3)c(C(=O)NCc3ccccn3)sc2n1	-1	9	0	-1	x	x
SMILES	GPR151 activ	MITF inh	FBW7 activator	TEAD-YAP inh	GPR151 conf act	GPR119 ag
C=CCn1c(C)cc(C(=O)COC(=O)CNC(=O)c2ccc(OCC)c(OCC)c2)c1C	9.6*	5	0	-1	0	2
COc1ccc(C(=O)Oc2coc(CSc3nnc(NC(C)=O)s3)cc2=O)cc1	13*	-8	0	-3	1	6
COc1ccc2oc(=O)c(C(=O)Nc3cccc(Cl)c3)cc2c1	0	-2	0	-11	x	x
Cn1c(=NC(=O)CS(=O)(=O)c2ccccc2)sc2ccccc21	5.0*	12	0	-25	-1	-3
Cc1ccccc1-n1c(=S)sc2c(=O)n(-c3ccccc3)c(SCC(=O)c3ccccc3)nc21	1	15	0	-10	x	x
COc1cc(C)ccc1OCc1cc(C(=O)N2CCSCC2)no1	6.0*	-7	0	-76	0	0
COc1cc(OC)cc(C(=O)NNC(=S)NCc2ccco2)c1	7.2*	6	0	-2	-1	-13
CCc1nccn1S(=O)(=O)c1cc(Br)c(C)cc1OC	2	3	0	4	x	x
O=c1cc(CO)oc(C(Nc2ccccn2)c2cccc(Cl)c2)c1O (stereo unspecified)	5.0*	0	0	-10	0	12
COc1ccc(C(=O)Nc2nnc(S(=O)(=O)N3c4ccc(C)cc4CC3C)s2)cc1 (stereo unspecified)	0	-3	0	-8	x	x
Cc1ccccc1N(C)S(=O)(=O)c1nnc(NC(=O)c2ccccc2F)s1	1	10	0	-1	x	x
CO/N=C(/C(=O)N[C@@H]1C(=O)N2C(C(=O)O)=C(COC(C)=O)CS[C@H]12)c1csc(N)n1	0	23	0	2	x	x
Cc1ccc(-n2c(SCC(=O)N3CCCC3)nc3c(sc(=S)n3-c3cc(C)ccc3F)c2=O)cc1	6.7*	6	0	7	1	0
COc1cccc(CNC(=O)C(C)Nc2nn3c(=O)cc(C)nc3s2)c1 (stereo unspecified)	-2	-2	0	-8	x	x
CCOc1ccc(NCC(=O)N/N=C/c2ccccc2O)cc1	5.4*	10	0	5	1	-16
Cc1ccc(NC(=O)CCNS(=O)(=O)c2ccc3nc(-c4ccccc4)[nH]c3c2)cc1	0	-3	0	12	x	x
COc1cccc(/C=N/NC(=O)CNc2cccc(Cl)c2)c1O	7.2*	12	0	17	-1	-13
CC1=C(C(=O)Nc2ccc(F)cc2)C(c2ccccc2Br)NC(=O)N1 (stereo unspecified)	5.1*	1	0	1	0	-3
COc1ccc(C(=O)NCCC(=O)NCC2CCCO2)cc1OC (stereo unspecified)	5.7*	-4	0	-8	0	9
COc1cccc(C(=O)Oc2coc(CSc3nnc(NC(C)=O)s3)cc2=O)c1	-1	-5	0	-2	x	x
CCN(CC)C(=O)C1CCCN(c2nc3ncnc(Nc4ccc(Oc5ccccc5)cc4)c3[nH]2)C1 (stereo unspecified)	5.8*	7	0	6	1	7
